# Measured values reported in the supplement of paper PMC10849652.
# Targets with a hit are over-represented here; the source holds about 8,800 in all. About 0.5% of all pairs of compound and target were hits. Values without a mark were called inactive.
# What was measured:
# Assay in all cases: log2 fold change, soluble protein after heating vs DMSO (PISA); higher = thermal stabilisation; K562 lysate, 10 uM; active = over 0.2 and 3.5 SD of the protein, either way, in both replicates (recomputed)
# [1] = compound: CCCS(=O)(=O)Nc1ccc(F)c(C(=O)c2c[nH]c3ncc(-c4ccc(Cl)cc4)cc23)c1F [vemurafenib]
# Summary of the method: (§1)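 K562 pellets were dounce-homogenised in PBS pH 7.4 containing 1 mM MgCl2, and the crude extract, at 1 mg/mL protein, was exposed to 10 μM compound for 30 min. Aliquots were heated for 3 min across 48°C-58°C, pooled, brought to 0.5% NP-40 at 4°C and spun at 21,000xg for 90 min, with the supernatant taken as soluble protein. TMTpro 16plex LC-MS/MS with equalised channel sums quantified that protein. Values are log-two fold changes in thermal stability relative to solvent controls, taken from duplicates.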
# [2] = compound: CCCS(=O)(=O)Nc1ccc(F)c(C(=O)c2c[nH]c3ncc(Cl)cc23)c1F
# Summary of the method: as §1
# [3] = compound: CCN(CCCOc1ccc2c(Nc3cc(CC(=O)Nc4cccc(F)c4)[nH]n3)ncnc2c1)CCOP(=O)(O)O [barasertib]
# Summary of the method: as §1
# [4] = compound: CC[C@@H]1C(=O)N(C)c2cnc(Nc3ccc(C(=O)NC4CCN(C)CC4)cc3OC)nc2N1C1CCCC1
# Summary of the method: as §1
# [5] = compound: CC[C@@H]1C(=O)N(C)c2cnc(Nc3ccc(C(=O)N[C@H]4CC[C@H](N5CCN(CC6CC6)CC5)CC4)cc3OC)nc2N1C(C)C [volasertib]
# Summary of the method: as §1
# [6] = compound: CCn1c(C(=O)N(C2CC2)C2CC2)cc2c3c(ncn3C)c(Nc3cc(C)n(C)n3)nc21
# Summary of the method: as §1
# [7] = compound: CCn1cc(-c2ccnc3[nH]c(-c4cccc(CN(C)C)c4)cc23)c(-c2ccc(NC(=O)N(C)C)cc2)n1
# Summary of the method: as §1
# [8] = compound: CN1CCC(CNc2ccc3ncc(-c4cccc(OC(F)(F)F)c4)n3n2)CC1
# Summary of the method: as §1
# [9] = compound: CN1CCN(CCOc2cc(OC3CCOCC3)c3c(Nc4c(Cl)ccc5c4OCO5)ncnc3c2)CC1 [saracatinib]
# Summary of the method: as §1
# [10] = compound: CN1CCN(c2nc(C3=C(c4c[nH]c5ccccc45)C(=O)NC3=O)c3ccccc3n2)CC1 [sotrastaurin]
# Summary of the method: as §1
# [11] = compound: CN1CC[C@H](c2c(O)cc(O)c3c(=O)cc(-c4ccccc4Cl)oc23)[C@H](O)C1 [alvocidib]
# Summary of the method: as §1
# [12] = compound: CN1CCc2c(c3ccccc3n2Cc2ccc(C(=O)NO)cc2)C1 [Tubastatin A]
# Summary of the method: as §1
# [13] = compound: CNC(=O)C1=CC=CC=C1NC2=NC(=NC=C2Cl)NC3=C(C=C(C=C3)N4CCOCC4)OC
# Summary of the method: as §1
# [14] = compound: CNC(=O)c1ccc(Nc2ncc(C(F)(F)F)c(NCc3nccnc3N(C)S(C)(=O)=O)n2)cc1 [defactinib]
# Summary of the method: as §1
# [15] = compound: CNc1nc(-c2ccc3c(N)n[nH]c3c2)cc(N2C[C@@H](C(=O)NC3CCCCC3)CC[C@H]2C)n1
# Summary of the method: as §1
# [16] = compound: COC(=O)N[C@@H](C)CNc1nccc(-c2cn(C(C)C)nc2-c2cc(Cl)cc(NS(C)(=O)=O)c2F)n1 [encorafenib]
# Summary of the method: as §1
# [17] = compound: COC(=O)[C@H](CCSC)NC(=O)C1=C(C=C(C=C1)NC[C@H](CS)N)C2=CC=CC=C2
# Summary of the method: as §1
# [18] = compound: COc1cc(Nc2ncc3c(n2)-c2ccc(Cl)cc2C(c2c(F)cccc2OC)=NC3)ccc1C(=O)O [alisertib]
# Summary of the method: as §1
# [19] = compound: COc1cc2nc(-c3cc(F)ccc3O)nc(N[C@@H]3CNC[C@H]3C(C)(C)O)c2cc1OC
# Summary of the method: as §1
# [20] = compound: COc1cc2ncnc(Nc3ccc(F)c(Cl)c3)c2cc1OCCCN1CCOCC1 [gefitinib]
# Summary of the method: as §1
# Chain of UniProt Q9UET6 (Q9UET6 whole entry, looked up): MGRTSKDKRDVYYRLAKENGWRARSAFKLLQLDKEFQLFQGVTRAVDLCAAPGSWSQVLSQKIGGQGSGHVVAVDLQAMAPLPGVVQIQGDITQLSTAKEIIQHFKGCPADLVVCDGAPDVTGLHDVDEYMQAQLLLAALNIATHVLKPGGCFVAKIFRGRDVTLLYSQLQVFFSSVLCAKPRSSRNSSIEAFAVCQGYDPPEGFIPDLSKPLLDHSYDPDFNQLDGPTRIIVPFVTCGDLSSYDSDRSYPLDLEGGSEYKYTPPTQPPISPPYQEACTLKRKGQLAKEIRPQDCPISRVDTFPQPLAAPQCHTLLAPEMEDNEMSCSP
# Chain of UniProt P22102 (P22102 whole entry, looked up): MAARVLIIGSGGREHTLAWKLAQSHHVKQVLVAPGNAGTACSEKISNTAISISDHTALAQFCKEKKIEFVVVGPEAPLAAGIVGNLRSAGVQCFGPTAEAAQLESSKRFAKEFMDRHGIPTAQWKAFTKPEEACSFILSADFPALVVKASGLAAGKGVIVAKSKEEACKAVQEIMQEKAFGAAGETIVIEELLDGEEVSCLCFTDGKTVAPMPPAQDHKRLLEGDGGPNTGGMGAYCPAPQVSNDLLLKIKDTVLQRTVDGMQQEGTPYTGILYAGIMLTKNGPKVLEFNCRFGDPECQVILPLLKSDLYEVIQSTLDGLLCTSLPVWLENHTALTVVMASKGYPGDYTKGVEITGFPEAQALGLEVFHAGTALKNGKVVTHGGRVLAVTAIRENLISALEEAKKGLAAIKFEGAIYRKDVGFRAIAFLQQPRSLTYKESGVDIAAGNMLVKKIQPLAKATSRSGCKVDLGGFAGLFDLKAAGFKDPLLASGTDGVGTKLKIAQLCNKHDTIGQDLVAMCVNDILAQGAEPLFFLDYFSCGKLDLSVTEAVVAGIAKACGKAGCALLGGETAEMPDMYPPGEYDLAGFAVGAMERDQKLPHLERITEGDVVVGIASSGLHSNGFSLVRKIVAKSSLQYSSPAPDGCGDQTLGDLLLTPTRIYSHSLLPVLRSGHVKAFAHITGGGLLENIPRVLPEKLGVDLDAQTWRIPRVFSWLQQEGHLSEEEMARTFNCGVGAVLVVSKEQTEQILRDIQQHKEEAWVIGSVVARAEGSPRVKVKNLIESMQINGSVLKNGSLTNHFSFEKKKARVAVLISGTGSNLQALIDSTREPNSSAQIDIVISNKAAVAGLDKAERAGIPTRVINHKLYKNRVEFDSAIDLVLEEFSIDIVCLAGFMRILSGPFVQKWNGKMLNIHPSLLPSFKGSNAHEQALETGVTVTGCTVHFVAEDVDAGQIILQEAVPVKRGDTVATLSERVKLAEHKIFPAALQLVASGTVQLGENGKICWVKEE
# Chain of UniProt Q06210 (Q06210 whole entry, looked up): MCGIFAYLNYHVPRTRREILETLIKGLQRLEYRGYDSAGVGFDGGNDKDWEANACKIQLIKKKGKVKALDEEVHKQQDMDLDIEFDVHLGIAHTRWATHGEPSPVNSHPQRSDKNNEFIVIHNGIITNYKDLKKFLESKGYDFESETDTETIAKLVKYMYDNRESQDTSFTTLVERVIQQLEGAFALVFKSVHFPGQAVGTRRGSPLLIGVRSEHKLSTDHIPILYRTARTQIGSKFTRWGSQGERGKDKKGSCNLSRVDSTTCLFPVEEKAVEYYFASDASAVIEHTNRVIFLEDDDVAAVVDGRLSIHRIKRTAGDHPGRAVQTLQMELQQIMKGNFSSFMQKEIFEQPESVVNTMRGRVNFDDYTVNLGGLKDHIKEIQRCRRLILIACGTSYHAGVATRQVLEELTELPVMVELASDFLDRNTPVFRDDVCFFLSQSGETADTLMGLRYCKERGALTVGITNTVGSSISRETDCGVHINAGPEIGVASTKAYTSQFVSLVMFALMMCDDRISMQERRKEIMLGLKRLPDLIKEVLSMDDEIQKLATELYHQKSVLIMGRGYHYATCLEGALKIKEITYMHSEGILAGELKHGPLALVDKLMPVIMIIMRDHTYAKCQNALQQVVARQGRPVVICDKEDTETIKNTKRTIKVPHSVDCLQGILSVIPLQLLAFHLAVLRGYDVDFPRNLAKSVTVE
# Chain of UniProt P54852 (P54852 whole entry, looked up): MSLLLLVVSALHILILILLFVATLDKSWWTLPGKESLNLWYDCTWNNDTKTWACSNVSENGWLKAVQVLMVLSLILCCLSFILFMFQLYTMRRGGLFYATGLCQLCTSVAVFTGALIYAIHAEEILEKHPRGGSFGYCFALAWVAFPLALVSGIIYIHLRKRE
# Chain of UniProt Q8TEQ6 (Q8TEQ6 whole entry, looked up): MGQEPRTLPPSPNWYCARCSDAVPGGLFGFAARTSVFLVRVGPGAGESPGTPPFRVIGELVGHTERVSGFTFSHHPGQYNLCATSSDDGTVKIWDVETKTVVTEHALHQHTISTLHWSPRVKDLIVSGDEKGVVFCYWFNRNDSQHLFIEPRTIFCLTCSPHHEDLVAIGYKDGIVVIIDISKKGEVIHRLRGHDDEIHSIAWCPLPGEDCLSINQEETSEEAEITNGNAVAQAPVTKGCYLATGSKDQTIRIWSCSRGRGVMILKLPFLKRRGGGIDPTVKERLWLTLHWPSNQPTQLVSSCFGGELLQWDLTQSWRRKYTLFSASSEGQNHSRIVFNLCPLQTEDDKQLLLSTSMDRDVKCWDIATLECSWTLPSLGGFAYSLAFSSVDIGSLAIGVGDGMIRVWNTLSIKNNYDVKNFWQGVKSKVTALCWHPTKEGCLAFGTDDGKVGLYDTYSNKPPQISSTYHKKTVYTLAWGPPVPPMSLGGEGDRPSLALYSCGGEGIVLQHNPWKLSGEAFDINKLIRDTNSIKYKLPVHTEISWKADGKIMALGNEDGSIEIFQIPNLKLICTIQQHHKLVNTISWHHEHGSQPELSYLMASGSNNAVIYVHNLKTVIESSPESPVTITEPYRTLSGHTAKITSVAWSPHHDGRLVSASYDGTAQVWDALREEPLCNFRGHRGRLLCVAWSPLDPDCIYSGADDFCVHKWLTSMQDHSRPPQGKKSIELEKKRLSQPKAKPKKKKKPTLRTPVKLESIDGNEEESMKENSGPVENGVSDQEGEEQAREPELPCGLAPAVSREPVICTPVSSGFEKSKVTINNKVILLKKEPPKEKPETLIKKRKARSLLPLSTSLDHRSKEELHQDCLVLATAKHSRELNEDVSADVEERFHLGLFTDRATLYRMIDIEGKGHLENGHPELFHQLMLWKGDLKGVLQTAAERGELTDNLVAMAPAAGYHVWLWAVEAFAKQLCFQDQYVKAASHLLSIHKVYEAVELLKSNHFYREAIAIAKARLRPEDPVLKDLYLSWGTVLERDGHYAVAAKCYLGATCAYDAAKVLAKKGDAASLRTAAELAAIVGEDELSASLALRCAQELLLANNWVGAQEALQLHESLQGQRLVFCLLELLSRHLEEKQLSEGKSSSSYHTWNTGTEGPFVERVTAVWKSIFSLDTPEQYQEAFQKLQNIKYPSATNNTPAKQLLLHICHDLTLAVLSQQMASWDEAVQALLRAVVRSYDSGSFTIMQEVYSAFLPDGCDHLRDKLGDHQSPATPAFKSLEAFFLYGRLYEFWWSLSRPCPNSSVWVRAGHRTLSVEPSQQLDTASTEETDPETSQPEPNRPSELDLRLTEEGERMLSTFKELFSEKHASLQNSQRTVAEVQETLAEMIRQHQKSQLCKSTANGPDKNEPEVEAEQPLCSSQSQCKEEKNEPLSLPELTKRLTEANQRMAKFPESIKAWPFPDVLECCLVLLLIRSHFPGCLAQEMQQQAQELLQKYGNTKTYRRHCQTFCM
# Chain of UniProt Q6PIJ6 (Q6PIJ6 whole entry, looked up): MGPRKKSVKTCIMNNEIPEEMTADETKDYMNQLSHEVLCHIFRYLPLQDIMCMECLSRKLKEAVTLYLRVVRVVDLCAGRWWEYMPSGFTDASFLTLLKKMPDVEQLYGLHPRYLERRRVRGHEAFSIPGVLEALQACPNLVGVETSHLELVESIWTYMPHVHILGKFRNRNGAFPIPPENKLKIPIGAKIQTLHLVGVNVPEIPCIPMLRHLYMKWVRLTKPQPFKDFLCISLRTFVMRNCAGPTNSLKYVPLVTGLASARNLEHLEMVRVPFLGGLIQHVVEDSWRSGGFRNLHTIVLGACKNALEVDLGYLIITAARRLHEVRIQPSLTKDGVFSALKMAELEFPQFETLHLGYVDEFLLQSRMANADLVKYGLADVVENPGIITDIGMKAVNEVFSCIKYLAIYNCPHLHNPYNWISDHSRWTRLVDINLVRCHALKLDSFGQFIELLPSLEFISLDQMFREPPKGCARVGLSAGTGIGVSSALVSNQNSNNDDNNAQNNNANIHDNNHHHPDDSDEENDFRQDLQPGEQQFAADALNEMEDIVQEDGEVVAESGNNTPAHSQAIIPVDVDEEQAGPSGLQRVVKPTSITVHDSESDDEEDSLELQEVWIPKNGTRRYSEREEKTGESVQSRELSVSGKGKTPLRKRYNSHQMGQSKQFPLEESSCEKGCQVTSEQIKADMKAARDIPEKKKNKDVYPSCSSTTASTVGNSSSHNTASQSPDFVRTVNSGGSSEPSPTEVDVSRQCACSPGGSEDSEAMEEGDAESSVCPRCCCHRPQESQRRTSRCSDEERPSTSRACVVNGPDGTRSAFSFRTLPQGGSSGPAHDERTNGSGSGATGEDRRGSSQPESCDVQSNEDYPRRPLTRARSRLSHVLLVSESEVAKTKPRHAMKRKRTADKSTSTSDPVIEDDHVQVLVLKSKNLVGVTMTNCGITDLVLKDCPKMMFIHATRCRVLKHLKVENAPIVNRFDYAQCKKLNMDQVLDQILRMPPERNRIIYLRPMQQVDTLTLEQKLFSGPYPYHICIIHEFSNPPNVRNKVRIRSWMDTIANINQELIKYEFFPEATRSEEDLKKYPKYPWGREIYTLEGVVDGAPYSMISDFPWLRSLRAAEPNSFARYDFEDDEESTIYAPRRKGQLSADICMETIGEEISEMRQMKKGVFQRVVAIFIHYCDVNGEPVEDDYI
Target,log2 fold change [1],log2 fold change [2],log2 fold change [3],log2 fold change [4],log2 fold change [5],log2 fold change [6],log2 fold change [7],log2 fold change [8],log2 fold change [9],log2 fold change [10],log2 fold change [11],log2 fold change [12],log2 fold change [13],log2 fold change [14],log2 fold change [15],log2 fold change [16],log2 fold change [17],log2 fold change [18],log2 fold change [19],log2 fold change [20]
GART (UniProt P22102),0.007,0.001,0.028,-0.066,-0.054,0.038,0.124,-0.013,0.011,-0.023,0.021,-0.073,0.002,-0.024,0.021,-0.027,0.08,0.008,-0.004,-0.017
FTSJ1 (UniProt Q9UET6),-0.036,-0.006,-0.043,-0.04,-0.056,-0.003,0.067,0.027,-0.018,0.089,0.003,-0.038,0.049,-0.021,-0.016,-0.025,0.089,0.004,0.005,-0.001
EMP3 (UniProt P54852),0.022,-0.002,0.005,0.066,0.124,-0.112,-0.967 (active),0.365 (active),0.049,-0.029,-0.227,-0.021,0.067,0.009,0.056,-0.016,0.022,0.053,0.052,-0.071
GFPT1 (UniProt Q06210),0.014,0.02,0.009,-0.026,-0.036,0.007,0.009,-0.042,0.009,-0.014,0.022,-0.075,0.011,0.01,0.012,-0.012,0.134,0.005,0.007,-0.013
FBXO38 (UniProt Q6PIJ6),-0.042,-0.024,0.052,-0.121,0.037,0.028,0.006,0.036,-0.039,0.027,-0.008,-0.043,-0.616 (active),0.019,0.01,-0.004,-0.038,-0.015,-0.062,0.056
"FADS1, A0A0A0MR51",-0.041,0.145,-0.018,0.02,-0.187,-0.062,-0.021,-0.078,-0.026,-0.037,0.03,0.1,0.158,0.084,0.011,-0.055,0.03,-0.008,-0.067,-0.001
GEMIN5 (UniProt Q8TEQ6),0.006,0.008,0.004,-0.085,-0.069,0.066,-0.052,-0.061,0.018,0.015,0.023,-0.21,0.027,0.031,-0.007,0.011,0.057,0.014,-0.019,-0.032
EIF2B4 isoform 2 (UniProt Q9UI10),-0.034,0.02,0.006,-0.038,-0.017,-0.004,-0.02,0.002,0.006,-0.004,-0.015,-0.025,0.013,0.035,0.02,0.018,0.162,-0.014,0.016,0
